Out of some 290,000 compounds screened, about 3,000 (1%) were called active. Cut-off read from the data, not from the text of the source: active = inhibition mostly above about 36% (no sharp cut-off); inactive = mostly below about 34%. The sample as a whole holds a higher share of actives than the screen did.
Experiment: NOD1 signaling inhibitors, primary screen, cell-based, luminescence, uHTS (AID 1578);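 note: HEK-293T reporter cells stimulated with the NOD1 agonist gamma-tri-DAP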
Conditions: NOD1-driven NF-kB luciferase reporter cells, at 4 µM, active compounds read high

inhibition, inactive:
CCN1CCN(C(=O)c2ccc3c(c2)N(Cc2ccc(C)cc2)CCS3)CC1 -18.4%
CCOc1ccc2noc3c2c1C(=O)c1ccccc1-3 -12.5%
Cc1ccc2[nH]c3c(c2c1)CCCC3C(N)=O (stereo unspecified) -44.3%
Cc1ccnc(NC(=O)Nc2cccc(F)c2)n1 -65.5%
Cc1ccc(C)c(-n2nnnc2SCC(=O)Nc2c(C)n(C)n(-c3ccccc3)c2=O)c1 -6.2%
Cc1[nH]c2ccccc2c1C(=O)C(=O)NCc1cccs1 -20.5%
Cc1ccc(C2=Nn3c(COc4ccc(Cl)cc4)nnc3SC2CC(=O)O)cc1 (stereo unspecified) 3.6%
CCOC(=O)c1c(NC(=O)N/N=C/c2ccccc2OCC)sc(C(C)=O)c1C -33.7%
Cc1cccc2nc(CSc3ncccc3C(=O)O)cn12 -32.8%
Cc1ccc(S(=O)(=O)N2CCN(C(=O)CSC3CCCC3)CC2)c(C)c1 -8.8%
COc1cc(/C=N/Nc2ccc(C(=O)O)cc2)ccc1O -8.3%
COc1ccc(-c2ccc3ccccc3n2)cc1 -47%
CCN(CC)S(=O)(=O)c1ccc(N/N=C(\C)c2ccncc2)c([N+](=O)[O-])c1 31%
Cc1ccc(C(C)NC(=S)NCc2ccc(F)cc2)c(C)c1 (stereo unspecified) 29.2%
Cc1cc(-c2ccc([N+](=O)[O-])cc2)nc2ccccc12 -26.6%
COCCCNC(=O)Cn1c(=O)n(Cc2ccc(F)cc2)c(=O)c2sccc21 -8.2%
COc1ccc(-c2cc(CNC(=O)CCl)on2)cc1 54.5%
COc1cccc(NC(=O)C2CCN(S(C)(=O)=O)CC2)c1 -30.4%
CC(=O)Oc1ccc(/C=C(\NC(=O)c2ccco2)C(=O)Nc2ccc(C(C)=O)cc2)cc1 -31.3%
CCc1cc(=O)oc2cc(C)cc(OCC(C)=O)c12 -8.5%
Fc1ccc(NC(=S)NCc2cccnc2)cc1 -21.1%
COCCNC(=O)[C@@]1(C)C=C[C@@H](Cc2ccccc2)N1C(=O)c1ccccc1 -45.4%
N#CC(c1ccc(Cl)cc1)c1ccc2c(C(F)(F)F)cc(C(F)(F)F)nc2n1 (stereo unspecified) 39.5%
Cc1ccc(CNC(=O)C2CCC(=O)N2Cc2ccc(C)cc2)cc1 (stereo unspecified) 0.2%
CCCc1nc2ccc(N)cc2c(=O)n1Cc1ccccc1Cl -43.9%
COc1ccc(/C=N/NC(=O)c2cc(C3CC3)[nH]n2)cc1OC -1.2%
Cc1cccc(C)c1OCc1nnc(SCC(=O)Nc2ccc(N3CCOCC3)cc2)o1 17.6%
O=C(N/N=C/c1ccccc1)c1ccc(-c2ccccc2)cc1 -17.2%
Nc1cc(-c2ccccc2)nn1Cc1ccccc1 -25.1%
CSC1=N/C(=C\c2ccccc2Cl)C(=O)N1N(C)C 0.8%
O=C(CSc1cccc2cccnc12)N/N=C/c1ccc(O)cc1 -3.1%
O=C(Cc1ccc(F)cc1)NCCc1cnc[nH]1 -7.3%
O=C(O)CSc1nc(-c2ccccc2)cc(=O)[nH]1 -22.9%
COc1ccc(NC(=O)c2cc3ccc4c5ccccc5[nH]c4c3cc2O)cc1 -6.7%
CCC(C)(C)NC(=O)C(c1ccc(OC)cc1)N(Cc1ccc(OC)cc1)C(=O)CCC(=O)Nc1cc(C)on1 (stereo unspecified) -11.8%
Cc1ccc(-c2noc(CCCC(=O)NCC3CCCO3)n2)cc1 (stereo unspecified) 8.8%
C=CCN=C(NC#N)SCC(=O)NC(C)(C)C 1.5%
CCOC(=O)C1CCN(CC(O)COCc2cccs2)CC1 (stereo unspecified) -28.2%
COC(=O)c1scc(C)c1NC(=O)c1ccc(Cl)cc1 -13.3%
CC(C)=CC(=O)Nc1c(C)cc(C)cc1Cl -18%
Cc1cc(C)c(NC(=O)COC(=O)c2cc([N+](=O)[O-])ccc2N2CCOCC2)c(C)c1 -25.6%
COc1ccc(-c2nsc3c(N4CCCCC4)ncnc23)cc1 46.2%
OCC[C@@H]1C[C@H](O)[C@@H](O)[C@]2(Cc3ccccc3CO2)O1 15%
CN(C1CCCCC1)S(=O)(=O)c1ccc(NC(=O)c2ccco2)cc1 1.3%
Oc1ccc(Cc2ncc(C(F)(F)F)cc2Cl)cc1 5.6%
COCC(C)n1c(SC(C)C(=O)NC2CCCCC2C)nc2ccccc2c1=O (stereo unspecified) -27.1%
CCc1cccc(N(C(=O)c2csnn2)C(C(=O)NC2CCCC2)c2cccnc2)c1 (stereo unspecified) -10.2%
O=C(Nc1ccccc1)c1nnsc1S(=O)(=O)c1ccc(Cl)cc1 67.9%
CCOC(=O)c1c(C)[nH]c(C)c1-c1ccccc1OC 13.9%
COc1ccc(CNC(=O)CSc2nnc(NC(=O)c3ccccc3F)s2)cc1 -52.7%
O=C(N/N=C/c1cccc2nccnc12)c1ccccc1O 6%
CCOC(=O)C1CCN(S(=O)(=O)c2ccc3c(c2)CCN3C(C)=O)CC1 6.1%
c1ccc(-c2noc(-c3ccc4c(c3)OCO4)n2)cc1 -47.3%
OC(CC#CCN1CCCCC1)(c1ccccc1)c1ccccc1 -4.1%
CC(=O)Nc1ccc(S(=O)(=O)N(C)c2ccccc2)cc1 -12.7%
COC(=O)c1ccccc1NC(=O)NCc1ccccn1 -25.3%
CC(=O)Nc1ccc2[nH]c3ccccc3c2c1 -15.1%
Cc1ccc(S(=O)(=O)NCc2ccc(C(=O)N3CCN(c4ccccc4)CC3)cc2)cc1 15.5%
CCOC(=O)N1CCC(Nc2c(Nc3cccc(CC)c3)c(=O)c2=O)CC1 18.1%
Cc1c(CCOC(=O)c2cccc([N+](=O)[O-])c2)sc[n+]1CC(=O)c1ccccc1 -44.5%
Cc1ccsc1/C=N/Nc1ccc(C(=O)O)cc1 -2.3%
COc1cc2cc(Br)cc(Br)c2nc1C 37.7%
O=C(CSc1nc2ccccc2s1)NNC(=S)Nc1ccc(Cl)cc1 -14.3%
O=C(c1cnn(C(=O)c2cccc(S(=O)(=O)N3CCOCC3)c2)c1)c1ccccc1O 9.5%
O=C(NC1CCCN(c2ccc(C(F)(F)F)cn2)C1)c1ccncc1 (stereo unspecified) -22%
O=C(CNS(=O)(=O)c1ccccc1)NCC(=O)OCc1ccc(Cl)cc1 -12.2%
C/C(CS(=O)(=O)c1ccccc1)=N\O -22.4%
Cc1ccc(CCCOC(=O)CN2CCCCC2)cc1 -29.9%
COc1ccc2nc(C)cc(SCC(=O)NNC(=O)COc3ccccc3)c2c1 9.9%
CC(C)(C)NC(=O)CSc1nc2scc(-c3ccccc3)c2c(=O)[nH]1 25.7%
CCN1C(=O)/C(=C/N(C(C)=O)c2ccccc2)N(c2ccccc2)C1=S 11.4%
N#CC1=C(S)N(c2ccc(F)cc2)C(c2ccco2)NC1=O (stereo unspecified) -47.2%
CCN(CC)C(=O)CSc1nc(O)cc(=O)n1-c1ccccc1OC -12.3%
COc1ccccc1NC(=S)N1CCc2cc(OC)c(OC)cc2C1 -30%
Cc1ccc(S(=O)(=O)c2nnn3c2nc(N2CCCCC2)c2ccccc23)cc1 -42.5%
COc1cc(C(=O)Nc2sc3c(c2C(=O)O)CCC3)cc(OC)c1OC 7.5%
O=[N+]([O-])C(=c1ccc2c(c1)N1C3=C(CCCC3)CC3CCCCC31N=2)[N+](=O)[O-] (stereo unspecified) 0.7%
COC(CNC(=O)c1cn(C)c2ccc(S(=O)(=O)N(C)C3CCCCC3)cc2c1=O)OC -18.2%
Cc1ccccc1C(=O)c1c[nH]c(C(=O)NCc2cccs2)c1 2.5%
Cc1nc(NC(=O)c2ccccc2)sc1C -84.9%
Nc1nc(-c2ccccc2)cc(N2CCCCC2)n1 6.2%
O=C(NCc1ccco1)c1c[nH]c2ccc(S(=O)(=O)N3CCOCC3)cc2c1=O -21.1%
Cc1ccc(S(=O)(=O)Nc2ccccc2C(N)=O)cc1 -11.8%
COc1cc(C2C3C(C)N(C)C(=O)N(C)C3N(C)C(=O)N2C)ccc1O (stereo unspecified) -20.9%
O=S(=O)(O)c1ccc(N=NNc2ccc(Br)cc2)cc1 -12.1%

inhibition, active:
O=c1c(Cc2ccc(F)cc2)c(O)ccn1C1CC1 51.7%
CN(/N=C/c1cc(Cl)ccc1O)C1=NS(=O)(=O)c2ccccc21 30.8%
O=C1CC(c2cc(F)ccc2F)c2cc3c(cc2N1)CCC3 (stereo unspecified) 64.2%
N#C/C(=C(/O)CCl)c1nc2c(s1)CCc1ccccc1-2 78.6%
Cc1cc(C)c2c(N)c(C(=O)c3ccc(Br)cc3)oc2n1 68.7%
CNC(=O)Cc1csc2ccc(C)cc12 41.4%
CNC(=S)N(CCc1c(C)[nH]c2ccc(Cl)cc12)Cc1cccnc1 46.2%
O=Nc1c(O)n(Cc2cccc(C(F)(F)F)c2)c2ccccc12 82.8%
Cc1ccc(Oc2ccc(C(=O)NCc3ccncc3)cc2)cc1 38.4%
Cc1ccc(N(NC(=O)C(O)(c2ccccc2)c2ccccc2)C(=O)CCl)cc1 87.3%
Oc1[nH]c(N=C2N=c3ccccc3=N2)c2ccccc12 42.6%

Reference: PubChem BioAssay AID1578 (Sanford-Burnham Center for Chemical Genomics, 2009)
